Results on 18 compounds are retold here after PubChem BioAssay.

A word on the viability: it is a read-out of living cells in per cent, often relative to untreated cells. Usually inhibition stands for the relative decrease from the control value, in per cent.

Inconclusive results are not listed. The source made the active and inactive calls.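 How the source made its calls, unless noted: active means viability loss from added drug above about 55%, and viability with drug at most 40%, in both replicates (limit read from the data, passing the limit was not always enough); inconclusive means both conditions met in only one replicate; inactive means neither replicate meets both conditions.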

Assay [1] in a line: reducers of endogenous Her2 protein level, primary screen, SKBR3 breast tumor cells, AlphaScreen, ATP viability (AID 461;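 active means Her2 level under about 52% in both replicate screens, with viability over 70% of control, limit read from the data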;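 on Her2 level: lower value means less Her2 protein in the cells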;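 on viability: percent of carrier control wells set as 100% viability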). Particulars: 18-24 h, measured here: SKBR3 viability, ATP luminescence, at 10 µM.
Assay [2] addresses Receptor tyrosine-protein kinase erbB-2 (Homo sapiens) (UniProt P04626). The assay is described as above. Particulars: 18-24 h, at 10 µM, stronger effect = lower value.
The nature of assay [3]: SK-BR-3 cell growth inhibitors, pilot screen, 24 h, human (AID 572;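 active means viability at or below 10% of carrier control in both of two separate runs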;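 further: compound exposure lasted between 18 and 24 h rather than exactly 24 h; 100% = carrier-treated control wells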). Particulars: SK-BR-3 viability, CellTiter-Glo luminescence, at 10 µM, stronger effect = lower value. On the technique in general: ATP-based viability assays read luminescence as a measure of living cells.
A short description of assay [4]: reversal of MRP1-mediated doxorubicin resistance, pilot screen, H69AR cells, doxorubicin co-treatment (AID 601). The following applies: CellTiter-Glo, 72 h, at 10 µM; for differential viability (reversal): stronger effect = higher value.
Assay [5] in a line: 384-well plate pilot, post-Golgi transport modulator project, inhibition of yeast transport mutant growth (AID 636; in the data active means inhibition above about 31%). Particulars: absorbance 615 nm, about 18 h, stronger effect = higher value.
A short description of assay [6]: growth suppression of yeast trafficking mutant, preliminary HTS, modulators of trafficking downstream of Golgi apparatus project, 1536-format plate, OD 615 nm (AID 637; in the data active means inhibition above about 30%). The following applies: yeast transport mutant growth, absorbance 615 nm, 18 h; stronger effect = higher value.
The nature of assay [7]: growth inhibitors of H69AR lung tumor, primary screen, human, duplicate replicates (AID 580;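 active means viability at or under a set limit in both replicates, limit being median viability minus 3 SD, cut at about 48% in these data, passing the limit was not always enough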;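 further: 100% = mean luminescence of untreated wells and 0% = no signal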). Particulars: H69AR lung tumor cells viability, ATP luminescence, 72 h; at 10 µM; stronger effect = lower value.
Assay [8] is described as follows: Restrictive medium S. cerevisiae growth inhibition, OD615, pilot screen of yeast lifespan reduction project, restrictive growth control (AID 706;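 active means growth inhibition above a set limit, 3 SD over mean compound inhibition, in both replicates, cut at about 43% in these data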;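 further: modified DeaD lifespan yeast strain shifted to restrictive glucose medium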). Particulars: OD615, 48 h, at 10 µM, stronger effect = higher value.
Assay [9] in a line: viability gain of MRP-1-high H69AR cells under doxorubicin, pilot screen, MRP-1 activator project, CellTiter-Glo, duplicate (AID 807;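 active means viability increase at or above a cutoff of the median across tested compounds plus 3 SD, cut at about 8.5% in these data, passing the limit was not always enough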;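 further: compound pretreatment 18-22 h then 72 h combined with doxorubicin; 0% = doxorubicin alone and 100% = vehicle without doxorubicin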). The following applies: H69AR viability with doxorubicin, CellTiter-Glo luminescence; at 10 µM; stronger effect = higher value.
The nature of assay [10]: growth suppression of beta-catenin knockout HCT116, pilot screen, human colon tumor cells (AID 823;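 active means cell viability at or below a set limit in both duplicate runs, the limit being the all-compound median minus 4 SD, cut at about 23% in these data, passing the limit was not always enough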;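 further: 0% = wells killed by 20 µM Hyamine and 100% = untreated DMSO cell wells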). The following applies: CellTiter-Glo, 60 h, at 10 µM, stronger effect = lower value.
The nature of assay [11]: growth suppression of PTEN-deleted HCT116, pilot screen, cell-based, HCT116 clonal line, CellTiter-Glo (AID 824;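 active means viability at or below 27.92% in each of two runs, the all-compound median minus 4 SD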;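 further: 0% = 20 µM Hyamine control and 100% = vehicle cell control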). The following applies: 60 h, at 10 µM, stronger effect = lower value.
Assay [12] can be described thus: inhibitors of the yeast RAM network, pilot screen, dse1pr::URA3 reporter, 5-FOA selection (AID 869;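 active means inhibition over a set limit, the all-compound mean plus 3 SD, in both replicate runs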;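 further: 0% = DMSO wells with no growth and 100% = 10 µM 1-NA-PP1 with full growth; RAM network block rescues cells from 5-FOA so hits raise OD615 growth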). Particulars: S. cerevisiae dse1pr::URA3 5-FOA growth, OD615, 2 d; at 10 µM; stronger effect = higher value; strain carries analog-sensitive mutant Cbk1 kinase.
The nature of assay [13]: HUVEC growth inhibition – cell-based, human, primary screen (AID 575;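 active means viability at or below 30% in both replicate assays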;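 further: 100% = median of untreated cell wells with 0.1% DMSO on each plate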). Particulars: HUVEC proliferation, CellTiter-Glo luminescence, 72 h; at 10 µM; stronger effect = lower value.
Setting [14] is: H69AR cells + 2 uM doxorubicin, measured here: viability with 2 uM doxorubicin, stronger effect = lower value.
[15] abbreviates: H69AR cells, compound alone cytotoxicity.

Chain of Receptor tyrosine-protein kinase erbB-2 (Homo sapiens) (P04626 whole entry, looked up): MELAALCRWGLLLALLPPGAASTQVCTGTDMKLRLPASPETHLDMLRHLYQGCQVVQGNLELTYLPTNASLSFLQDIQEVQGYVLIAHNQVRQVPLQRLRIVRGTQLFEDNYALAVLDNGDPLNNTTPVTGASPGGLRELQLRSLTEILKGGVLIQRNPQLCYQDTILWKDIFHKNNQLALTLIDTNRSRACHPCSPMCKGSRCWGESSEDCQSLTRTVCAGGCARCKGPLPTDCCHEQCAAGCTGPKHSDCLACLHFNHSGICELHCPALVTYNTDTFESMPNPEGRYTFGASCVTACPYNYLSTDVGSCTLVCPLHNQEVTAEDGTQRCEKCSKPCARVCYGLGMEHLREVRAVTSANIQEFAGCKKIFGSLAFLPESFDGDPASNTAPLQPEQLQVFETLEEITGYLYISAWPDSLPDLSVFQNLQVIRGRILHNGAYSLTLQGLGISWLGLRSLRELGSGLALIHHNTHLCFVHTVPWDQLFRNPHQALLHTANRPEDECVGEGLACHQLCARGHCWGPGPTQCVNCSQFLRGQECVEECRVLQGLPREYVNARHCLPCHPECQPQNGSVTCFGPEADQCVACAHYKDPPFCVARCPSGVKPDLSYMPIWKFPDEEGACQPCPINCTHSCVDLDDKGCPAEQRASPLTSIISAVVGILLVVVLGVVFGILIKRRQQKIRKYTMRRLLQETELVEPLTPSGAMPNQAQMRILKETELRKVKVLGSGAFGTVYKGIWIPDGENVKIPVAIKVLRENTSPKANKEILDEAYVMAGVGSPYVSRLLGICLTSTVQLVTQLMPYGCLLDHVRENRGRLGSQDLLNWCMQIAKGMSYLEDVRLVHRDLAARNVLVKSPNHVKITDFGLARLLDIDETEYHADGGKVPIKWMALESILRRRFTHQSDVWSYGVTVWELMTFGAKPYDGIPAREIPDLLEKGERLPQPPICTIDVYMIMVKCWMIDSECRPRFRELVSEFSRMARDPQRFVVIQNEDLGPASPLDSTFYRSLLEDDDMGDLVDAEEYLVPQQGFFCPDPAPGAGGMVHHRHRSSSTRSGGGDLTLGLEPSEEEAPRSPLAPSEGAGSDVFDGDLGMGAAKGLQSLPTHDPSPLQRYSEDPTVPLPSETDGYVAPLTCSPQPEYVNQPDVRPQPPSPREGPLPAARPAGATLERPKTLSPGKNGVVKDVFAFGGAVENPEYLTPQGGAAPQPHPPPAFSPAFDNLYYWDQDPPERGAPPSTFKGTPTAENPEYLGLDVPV

In the case of `Cn1c(=O)[nH]c(=O)c2c1nc(CN1CCN(c3cccc(Cl)c3)CC1)n2CCc1ccccc1`, the viability in assay [1] was 75%; in assay [3], 75% (inactive); in [4] (setting [14]), 24.8%; in assay [4] (setting [15]), 23.5%. The Her2 level in assay [2] is 96% (inactive). For the same compound, the differential viability (reversal) in assay [4] (H69AR cells + 2 uM doxorubicin) is -1.32% (inactive). In addition, the inhibition was -1.04% (inactive) in assay [5] and -6.98% (inactive) in assay [6].
In the case of `N#Cc1ccccc1Cn1c(=O)n(Cc2ccc(C(=O)NCc3ccco3)cc2)c(=O)c2sccc21`, the viability in assay [1] is 75.5%; in [3], 75.5% (inactive); in [7] it was 77.8% (inactive); in assay [4] (setting [14]), 68.3%; in assay [4] (setting [15]), 77.8%; in assay [10], 91.3% (inactive). Moreover, the viability in assay [11] was 79.5% (inactive). Besides, the Her2 level in assay [2] was 80% (inactive). For the same compound, the differential viability (reversal) in assay [4] (H69AR cells + 2 uM doxorubicin) is 9.52% (inactive). In addition, the inhibition was -1.28% (inactive) in [5], -1.67% (inactive) in [6] and 2.11% (inactive) in [12]. Besides, the growth inhibition in assay [8] was -22.5% (inactive). Also, the viability increase in [9] was -4.44% (inactive).
With `CNCCCC1c2ccccc2C=Cc2ccccc21`, the viability in assay [3] is 82% (inactive); in [13] it was 69.5% (inactive); in assay [7], 92% (inactive); in assay [4] (setting [14]), 76.7%; in [4] (setting [15]), 92%. The differential viability (reversal) in assay [4] (H69AR cells + 2 uM doxorubicin) was 15.2% (inactive).
Turning to `Cn1c(=O)n(CCN2CCOCC2)c(=O)c2c1nc1n2CCN1c1ccccc1`, the viability is 41.5% in [1]; 52.8% (inactive) in assay [13]; 67.9% (inactive) in assay [7]; 63.5% in assay [4] (setting [14]); 67.9% in [4] (setting [15]). Further, the Her2 level in assay [2] was 102% (inactive). In assay [4] (H69AR cells + 2 uM doxorubicin), the differential viability (reversal) is 4.43% (inactive). In addition, the inhibition in [5] is 3.51% (inactive); in assay [6] it was -2.54% (inactive).
For `Nc1nonc1C(=O)NCCNCc1cc(Br)ccc1OCc1ccccc1F`, the viability in assay [1] was 97.5%; in [3], 97.5% (inactive); in assay [7] it was 66.8% (inactive); in assay [4] (setting [14]), 68.4%; in [4] (setting [15]), 66.8%. For the same compound, the Her2 level in [2] is 78.5% (inactive). Also, the differential viability (reversal) in assay [4] (H69AR cells + 2 uM doxorubicin) was -1.58% (inactive). Also, the inhibition is -5.87% (inactive) in [5] and -6.13% (inactive) in [6].
For the compound `O=C(NC1CCCC1)C(c1cccs1)N(C(=O)c1ccno1)c1ccccc1` (stereo not drawn), the viability in assay [1] is 57.5%; in assay [13], 95.2% (inactive); in assay [7], 91.2% (inactive); in [4] (setting [14]) it was 85.1%; in [4] (setting [15]), 91.2%. In addition, the Her2 level in assay [2] was 92% (inactive). The differential viability (reversal) in [4] (H69AR cells + 2 uM doxorubicin) was 6.13% (inactive). For the same compound, the inhibition in [5] was -3.78% (inactive); in [6] it was 5.08% (inactive).
For `COc1cc(C)nc(N2CCCC(C(=O)Nc3cccc(Cl)c3Cl)C2)n1` (stereo not drawn), the viability is 71% in [1], 71% (inactive) in assay [3], 58.3% in assay [4] (setting [14]) and 56.4% in assay [4] (setting [15]). For the same compound, the Her2 level in assay [2] was 62.5% (inactive). Besides, in assay [4] (H69AR cells + 2 uM doxorubicin), the differential viability (reversal) is -1.86% (inactive). Besides, the inhibition in assay [5] was 0.39% (inactive); in assay [6] it was -10.2% (inactive).
Turning to `OC(CCN1CCCC1)(c1ccccc1)C1CCCCC1` (stereo not drawn), the viability in assay [3] is 93% (inactive); in assay [13], 69.5% (inactive); in assay [7], 95.9% (inactive); in assay [4] (setting [14]), 89.3%; in [4] (setting [15]), 95.9%. For the same compound, the differential viability (reversal) in assay [4] (H69AR cells + 2 uM doxorubicin) is 6.63% (inactive).
On to `CCCCOc1ccc(N(CC(=O)NC2CCCC2)C(=O)CCC(=O)Nc2ccccn2)cc1`, for which the viability was 101% (inactive) in assay [3]; 71.7% (inactive) in assay [13]; 69.4% (inactive) in [7]; 64.4% in assay [4] (setting [14]); 69.4% in assay [4] (setting [15]). Also, the differential viability (reversal) in assay [4] (H69AR cells + 2 uM doxorubicin) is 5% (inactive). Moreover, the inhibition is -1.3% (inactive) in assay [5] and 2.95% (inactive) in assay [6].
In the case of `CC(C)N=c1cc2n(-c3ccc(Cl)cc3)c3ccccc3nc-2cc1Nc1ccc(Cl)cc1`, the viability in assay [3] was 102% (inactive); in assay [13], 9.11% (active); in assay [7], 64.4% (inactive); in [4] (setting [14]) it was 71%; in [4] (setting [15]), 64.4%. Moreover, the differential viability (reversal) in [4] (H69AR cells + 2 uM doxorubicin) was -6.59% (inactive).
In the case of `CNCCC=C1c2ccccc2CCc2ccccc21`, the viability in assay [3] is 23%; in assay [13] it was 71.6% (inactive); in [7], 80.1% (inactive); in assay [4] (setting [14]), 75.5%; in assay [4] (setting [15]), 80.1%. Besides, the differential viability (reversal) in assay [4] (H69AR cells + 2 uM doxorubicin) was 4.63% (inactive).
For `C=C(C)COc1ccc(-c2nc(N)ncc2-c2ccc(OC)cc2)c(O)c1`, the viability in [1] is 160%; in assay [3], 160% (inactive); in [4] (setting [14]), 31.8%; in [4] (setting [15]), 33.2%. For the same compound, in [2], the Her2 level was 73% (inactive). Also, the differential viability (reversal) in assay [4] (H69AR cells + 2 uM doxorubicin) is 1.44% (inactive). Further, the inhibition in [5] is -1.56% (inactive); in assay [6], 7.17% (inactive).
Take `Nc1ncnc2oc(-c3ccco3)c(-c3ccco3)c12`: the viability was 96.5% in assay [1]; 96.5% (inactive) in assay [3]; 75.7% (inactive) in [7]; 68.4% in [4] (setting [14]); 75.7% in [4] (setting [15]). Further, in assay [2], the Her2 level is 77% (inactive). In addition, the differential viability (reversal) in assay [4] (H69AR cells + 2 uM doxorubicin) is 7.29% (inactive). Besides, the inhibition in assay [5] was -0.13% (inactive); in assay [6] it was -4.03% (inactive).
As to `CCCc1ccc(Oc2cn[nH]c2-c2ccc(O)c(C)c2O)cc1`, the viability in [1] is 106%; in assay [3] it was 106% (inactive); in assay [4] (setting [14]) it was 34.6%; in [4] (setting [15]) it was 8.33%. Moreover, the Her2 level in assay [2] was 76.5% (inactive). Also, the differential viability (reversal) in assay [4] (H69AR cells + 2 uM doxorubicin) is -26.3% (inactive). The inhibition in [5] and in assay [6] was 100% (active) each time.
Take `COc1cc2c(N3CCOCC3)cc(O)c(CC(=O)Nc3ccccc3)c2cc1OC`: the viability was 90.5% in assay [1]; 90.5% (inactive) in assay [3]; 75.3% (inactive) in assay [7]; 89.3% in [4] (setting [14]); 75.3% in [4] (setting [15]). Also, the Her2 level in assay [2] is 98.5% (inactive). Besides, in [4] (H69AR cells + 2 uM doxorubicin), the differential viability (reversal) is -14% (inactive). The inhibition in assay [5] is -5.32% (inactive); in [6], -6.89% (inactive).
With `CCCc1cc(-n2ccnc2)n2c(nc3ccccc32)c1C#N`, the viability in [1] is 89.5%; in assay [3], 89.5% (inactive); in assay [4] (setting [14]), 55.8%; in [4] (setting [15]), 45.8%. The Her2 level in assay [2] is 74% (inactive). In addition, the differential viability (reversal) in assay [4] (H69AR cells + 2 uM doxorubicin) is -10.1% (inactive). Further, the inhibition in assay [5] was -3.92% (inactive); in assay [6], 2.06% (inactive).
In the case of `CCCc1cc(=O)[nH]c(SCc2ccccc2)n1`, the viability is 101% (inactive) in [3]; 106% (inactive) in [13]; 90.4% (inactive) in assay [7]; 81.9% in [4] (setting [14]); 90.4% in [4] (setting [15]). Besides, in [4] (H69AR cells + 2 uM doxorubicin), the differential viability (reversal) was 8.54% (inactive). Moreover, the inhibition is 1.04% (inactive) in assay [5] and -2.46% (inactive) in [6].
For the compound `CCN1CCN(Cc2nc3c(c(=O)[nH]c(=O)n3C)n2Cc2ccccc2Cl)CC1`, the viability in assay [1] is 80.5%; in assay [13] it was 87.9% (inactive); in assay [7], 92% (inactive); in assay [4] (setting [14]), 96.2%; in assay [4] (setting [15]), 92%. Further, the Her2 level in assay [2] is 114% (inactive). Further, the differential viability (reversal) in assay [4] (H69AR cells + 2 uM doxorubicin) is -4.17% (inactive). For the same compound, the inhibition in assay [5] was -0.51% (inactive); in assay [6] it was -3.17% (inactive).
